# POLH inh – DNA polymerase eta (human) inhibition; Potency, µM (series often up to 114 µM), usual class: inhibitors; recombinant Pol eta, fluorescent DNA replication assay; Q9Y253; 390,000 tested, 1.2% active
#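 Pol eta (10 nM) was preincubated with compounds for 15 min at room temperature, after which fluorescent replication substrate (50 nM final) was added to start the reaction. Fluorescence was read kinetically at 0 and 10 min.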
# 12-LOX inh – blocks human arachidonate 12S-lipoxygenase; purified 12hLO, xylenol orange hydroperoxide absorbance; Potency, µM (series often up to 108 µM), most hits filed as inhibitors; 580,000 tested, 1.1% active
# Target sequence (P18054 whole entry, looked up): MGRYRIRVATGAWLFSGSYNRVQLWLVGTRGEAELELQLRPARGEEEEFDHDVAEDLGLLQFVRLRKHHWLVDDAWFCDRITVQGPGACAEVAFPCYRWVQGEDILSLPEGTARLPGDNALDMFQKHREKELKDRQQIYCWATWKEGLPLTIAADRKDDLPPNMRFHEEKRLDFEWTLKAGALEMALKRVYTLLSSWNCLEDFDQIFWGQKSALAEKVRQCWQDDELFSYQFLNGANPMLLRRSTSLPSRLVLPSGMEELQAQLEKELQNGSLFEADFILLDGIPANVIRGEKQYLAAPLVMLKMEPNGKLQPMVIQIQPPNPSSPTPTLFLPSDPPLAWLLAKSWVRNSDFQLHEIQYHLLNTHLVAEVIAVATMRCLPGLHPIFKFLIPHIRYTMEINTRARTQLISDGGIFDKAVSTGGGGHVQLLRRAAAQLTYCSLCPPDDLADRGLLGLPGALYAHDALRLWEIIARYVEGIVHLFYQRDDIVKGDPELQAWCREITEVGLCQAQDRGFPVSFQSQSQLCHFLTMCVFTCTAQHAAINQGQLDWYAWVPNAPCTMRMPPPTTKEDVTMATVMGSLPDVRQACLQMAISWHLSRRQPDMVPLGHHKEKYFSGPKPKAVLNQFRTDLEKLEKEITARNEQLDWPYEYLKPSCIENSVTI
#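 Purified human 12hLO (150 nM final) in 25 mM Hepes, 0.01% Triton X-100, pH 7.0 was preincubated 15 min at room temperature with compound. Then 40 uM arachidonic acid was added, 30 min. Hydroperoxide was read by Fe-XO absorbance ratio 573/405 nm.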
# PI5P4Ka inh – inhibitors of human PI5P4K alpha; PI5P4Kalpha enzyme, ADP-Glo luminescence, 60 min; active compounds read low; 330,000 tested, 1.2% active; max response, %; P48426; active = max response of -50% or lower; inconclusive = between -30% and -50%; inactive = -30% or higher; note: value at the top dose of about 77 µM
#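 Reactions run in 0.038 M HEPES pH 7.4, 0.28 mM EGTA, 0.1% CHAPS and 5% DMSO, with PI5P4Kalpha, substrate, compound and 5 microM ATP final, one hour at room temperature. Readout is ADP-Glo luminescence.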
# POLB inh – inhibitors of human DNA polymerase beta; P06746; Pol beta primer extension/strand displacement, fluorescence kinetic; Potency, µM (highest dose often 114 µM), hits mostly inhibitors; 340,000 tested, 1.3% active; AID 485314
#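 Pol beta (10 nM) was preincubated with compound for 15 min at room temperature. The reaction was then started with 50 nM substrate and read immediately and after a further 10 min at room temperature.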
# Pol kappa inh – inhibitors of human DNA polymerase kappa. Q9UBT6. Potency, µM (series often up to 107 µM), usual class: inhibitors. 400,000 tested, 0.53% active. purified Pol kappa, fluorescent DNA synthesis assay, 10 min
#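 10 nM Pol kappa was preincubated with compounds for 15 min at room temperature. Reaction started with 50 nM (final) substrate. Fluorescence read kinetically at 0 and 10 min.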
# POLI inh – blocks human DNA polymerase iota activity | Q9UNA4 | Potency, µM (titrated, usually from 115 µM), most hits filed as inhibitors | AID 588590 | 390,000 tested, 1% active | Pol iota fluorescent replication assay, 10 min
#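 Pol iota at 10 nM preincubated 15 min with compounds at room temperature; reaction started with fluorescent substrate, 50 nM final. Fluorescence read kinetically at 0 and 10 min; buffer-only wells as negative control.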
# Hits are given with their value; n = inactive; u = inconclusive; x = no result given; ! = a repeat was not active; [ ] = another dose, or the depositor's remark. Hits are enriched below; roughly 2.9% of the tested compounds scored in any of these assays. Unless noted, calls come from the whole dose curve; as a rule, active = well fitted inhibition curve with a large enough effect; inconclusive = small, poorly fitted or top-dose-only effect, or another doubt; inactive = no such curve, though single readings can be large or run the other way.
SMILES,POLH inh,12-LOX inh,PI5P4Ka inh,POLB inh,Pol kappa inh,POLI inh
COc1cccc(Nc2nc(-c3ccc(S(=O)(=O)N4CCOCC4)cc3)cs2)c1,x,n,x,x,x,x
Cc1cc(C)c2c(=O)n(CC(=O)Nc3cccc(Cl)c3C)sc2n1,n,0.708µM,-87.0,n,n,u
COc1cccc(NC(=O)CSc2nc(C3CC3)nc3ccccc23)c1,40µM,n,n,n,n,u
CCOC(=O)c1cnc(-n2nc(C)cc2C)nc1NCCc1ccccc1,n,45µM,u,n,n,n
CCOC(=O)CSC1=C(C#N)C(=O)NC(c2ccc(OC)c(OC)c2)S1 (configuration not stated),n,u,-72.2,n,n,u
O=C(O)c1cccc(CN2C(=O)S/C(=C/c3ccccc3[N+](=O)[O-])C2=O)c1,79µM,n,n,n,n,20µM
COc1ccccc1C1C2=C(CC(C)(C)CC2=O)Nc2n[nH]c(-c3ccccc3)c21 (configuration not stated),x,n,x,x,x,x
CCN(CC)S(=O)(=O)c1cc(NC(=O)CN2c3cccc4cccc(c34)S2(=O)=O)ccc1C,x,n,x,x,x,x
CCOC(=O)C1CCN(Cc2cc(=O)oc3ccc(Cl)cc23)CC1,x,n,x,x,x,x
OC[C@@H](O)[C@H](O)[C@H](O)[C@@H](O)CO,x,n[22.9 µM],x,x,x,x
CCn1cc2nc(SCC(=O)N3CCCC3)n(Cc3ccc(C)cc3)c(=O)c2n1,x,n,x,x,x,x
COc1ccc(-c2nc(-c3cccs3)c(-c3cccs3)[nH]2)cc1OC,n,u,n,89µM,n,n
CCOc1ccc(-c2nc(C3CC(=O)N(Cc4ccccc4OC)C3)no2)cc1 (configuration not stated),x,n,x,x,x,x
COc1cccc(OCc2nnc(SCC(=O)NCc3ccco3)n2CCc2ccccc2)c1,14µM,n,u,22µM,u,u
CCc1cc2c(=O)c(-c3nc4ccccc4n3C)coc2c(CN2CCCCC2)c1O,n,n,n,n,n,n
COCC(C)NC(=O)C1=CC(c2cccs2)=NS(=O)(=O)N1C (configuration not stated),x,n,x,x,x,x
O=C(Nc1cccc(C(F)(F)F)c1)c1cnc2c(c1)N(C(=O)Cc1cccc(C(F)(F)F)c1)CCC2,x,n,x,x,x,x
COc1ccc2sc3cccc(NCCN(C)C)c3c(=O)c2c1,x,n,n,x,x,x
Cc1ccc2nc(NC(=O)CSc3nccn3-c3ccc(Cl)cc3)sc2c1,n,n,x,25.1µM,n,u
COc1ccc(/C=C2/C(=O)N(c3ccccc3)N=C2C)cc1Br,u,u,n,n,n,1.26µM
CC1=NN(c2nc(-c3ccc(C)cc3)cs2)C(=O)C1N=Nc1cccc(O)c1 (configuration not stated),u,u,-71,13µM,u,u
COc1ccc(NC(=O)[C@@H]2C[C@H](c3ccc(F)cc3)N(Cc3csc(C)n3)C2)c(C)c1,x,n,x,x,x,x
COc1cccc(C(=O)NC(=S)Nc2ccc(N(C)C)cc2)c1,n,45µM,n,n,n,n
Cc1ccc(/C=C/C(=O)c2ccc(C)cc2)cc1,n,n,x,n,n,n
COc1cc2ccc(=O)oc2cc1OCC(O)C(C)(C)O (configuration not stated),n,n,n,35µM,u,u
SMILES,POLH inh,12-LOX inh,PI5P4Ka inh,POLB inh,Pol kappa inh,POLI inh
COc1ccc(/C=N/NC(=O)c2nnn(-c3nonc3N)c2-c2cccc(OC)c2)cc1,n,n,n,n,n,n
COc1ccc2cnn(CC(=O)N3CCN(c4ccc(F)cc4)CC3)c(=O)c2c1OC,x,n,x,x,x,x
CC(C)CCNc1nc(-c2ccc3[nH]c(=O)[nH]c3c2)cs1,x,45µM,x,x,x,x
N#C/C(=C/c1ccsc1)c1ccc2ccccc2n1,x,n,x,x,x,x
Cc1ccc(NC(=S)Nc2cccc3cnccc23)cc1,n,n,n,n,n,n
Cc1cc(C)c2c(=O)n(CC(=O)NC3CCCC3)sc2n1,n,n,-64.2,n,n,u
CN(C)CCNc1ccc(CO)c2sc3ccc(O)cc3c(=O)c12,u,n,n,x,u,79µM
O=C(COC(=O)C1CCOCC1)c1ccc[nH]1,x,n,x,x,x,x
COc1ccc(/C=C2/SC(=S)N(NS(=O)(=O)c3ccccc3)C2=O)cc1,89µM,u,u,n,n,n
Nc1ccc2nc(N)sc2c1,n,n,n,x,n,n
O=C(O)c1cc2cc(Cl)cc(Cl)c2oc1=O,u,n,u,79µM,u,u
O=C(Nc1cc(-c2ccccc2)sc1C(=O)O)c1cccc(F)c1,u,u,n,71µM,n,u
Cc1ccc(-c2cc(C(=O)Nc3ccccc3C)c3ccccc3n2)o1,u,5µM,u,10µM,n,n
Cc1ccc(Sc2c(C)nn(-c3ccccc3)c2OC(=O)CC(C)C)cc1,x,u,x,n,n,u
O=C1c2c(O)cc(O)cc2O[C@H](c2ccc(O)cc2)[C@H]1O,n,n,n,x,n,n
Cc1ccc(C(=O)NC(=S)Nc2cccc(NC(=O)c3ccccc3)c2)cc1[N+](=O)[O-],n,25µM,n,n,n,n
COc1ccc2c(C)c(CCC(=O)N3CCC(O)CC3)c(=O)oc2c1,x,n,x,x,x,x
Fc1ccc(CNC(=S)NCc2ccc(Cl)c(Cl)c2)cc1,x,32µM,x,x,x,x
Cc1ccc(/C=N/Nc2nncn2N)cc1,n,u,n,n,n,0.891µM
N#Cc1c(N)n[nH]c1CCCNC(=O)C1c2ccccc2Oc2ccccc21,x,n,x,x,x,x
CNc1ccccc(C(=O)/C=C/c2ccccc2OC)c1=O,14µM,u,u,50µM,n,u
O=C(O)c1cc2c(s1)-c1ccccc1CC2,n,n,n,n,n,n
C=CCN1c2ccccc2[C@]23C[C@@H](C(=O)OC)N(C(=O)c4cccs4)C2=NC(C(=O)OC)=C(C(=O)OC)[C@H]13,n,n,-52,n,n,u
CCOc1ccc(CCNC(=O)c2cn(C)c3ccc(S(=O)(=O)N4CCCCC4)cc3c2=O)cc1OCC,n,u,x,u,n,79µM
CCCCCCCCc1ccc(C(=O)CCN(C)C)cc1,x,13µM,x,x,x,x
SMILES,POLH inh,12-LOX inh,PI5P4Ka inh,POLB inh,Pol kappa inh,POLI inh
COc1ccc(C(=O)NCC(=O)OCC(=O)Nc2ncc(Cl)cc2Cl)cc1[N+](=O)[O-],50.1µM,u,n,x,n,n
CN1CCC(NC(=O)CCc2ncc(-c3ccc(F)cc3)o2)CC1,x,n,x,x,x,x
C=CCOc1cccc(/C=C\c2nc(O)c([N+](=O)[O-])c(=O)[nH]2)c1,n,n,u,n,n,u
Cc1cc(C(=O)Cn2ncc(Cl)c(Cl)c2=O)c(C)n1CC(F)(F)F,22µM,n,-56,n,n,u
O=C(O)c1ccc2c(=O)n3c(nc2c1)/C(=C/c1ccc(F)cc1)CC3,n,n,n,n,n,n
Cc1cccc(NC(=O)CN2C(=O)N/C(=C\c3cccn3-c3cccc(C(=O)O)c3)C2=O)c1,u,45µM,n,14µM,u,50µM
CN1C(=O)Cc2cc(-c3csc(-c4ccc(F)cc4)n3)ccc21,x,n,x,x,x,x

# Source: PubChem BioAssay
